HGIII-sPLA2 inh = Inhibits HGIII-sPLA2 liposome hydrolysis, primary screen; Q9NZ20; QFRET BODIPY PC-A2 liposome hydrolysis, fluorescence; inhibition, % at 12.2 µM; actives 0.56% (n = 370,000);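 active = inhibition above mean plus 3 SD of compounds lying within the high and low control bounds, cut at about 19% in these data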;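 note: 0% = median of test compound wells and 100% = no enzyme DMSO wells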
Target sequence (Q9NZ20 whole entry, looked up): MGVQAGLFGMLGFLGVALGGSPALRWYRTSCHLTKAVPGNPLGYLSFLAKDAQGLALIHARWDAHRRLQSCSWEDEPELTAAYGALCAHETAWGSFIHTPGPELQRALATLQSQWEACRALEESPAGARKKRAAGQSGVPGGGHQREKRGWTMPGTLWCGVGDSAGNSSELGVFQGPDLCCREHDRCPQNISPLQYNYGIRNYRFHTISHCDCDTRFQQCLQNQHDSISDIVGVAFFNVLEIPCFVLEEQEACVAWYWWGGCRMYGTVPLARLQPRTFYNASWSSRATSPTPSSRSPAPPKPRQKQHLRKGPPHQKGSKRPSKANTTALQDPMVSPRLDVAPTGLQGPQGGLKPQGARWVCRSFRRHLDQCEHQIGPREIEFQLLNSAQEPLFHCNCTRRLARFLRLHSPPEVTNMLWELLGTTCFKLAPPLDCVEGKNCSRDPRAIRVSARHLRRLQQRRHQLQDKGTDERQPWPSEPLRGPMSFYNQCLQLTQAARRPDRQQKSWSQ
rCAG RNA binder = molecules binding r(CAG) RNA repeats; actives 1.3% (n = 370,000); r(CAG) RNA repeat, TO-PRO-1 dye displacement fluorescence; inhibition, % at 3 µM; AID 651821;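 active = inhibition above the plate cutoff, the mean of all test compounds on that plate plus 3 SD, cut at about 35% in these data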;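 note: 0% = DMSO alone and 100% = 100 µM mitoxantrone as full dye displacement; higher means more dye released from RNA so lower well fluorescence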
MsrA act = bovine methionine sulfoxide reductase A activation | purified bovine MsrA, absorbance read-out | activation, % at 10.6 µM | actives 0.3% (n = 360,000) | AID 602163; in the data active = activation above about 7.5%;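 note: 0% = vehicle and 100% = reference activator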
MsrA inhibitor = bovine MsrA inhibition | purified bovine MsrA, absorbance read-out | inhibition, % at 15.5 µM | actives 0.75% (n = 360,000) | AID 651718; in the data active = inhibition above about 4.5%;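 note: 0% = vehicle wells with enzyme and 100% = reference inhibitor wells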
hGIII sPLA2 conf = human GIII-sPLA2 inhibition, confirmation; shares compounds with HGIII-sPLA2 inh; recombinant hGIII-sPLA2, BODIPY PC-A2 QFRET fluorescence; inhibition, % at 12.2 µM; actives 34% (n = 2,000); AID 743280;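 active = mean inhibition across triplicates above the hit cutoff set in the earlier primary screen, cut at about 19% in these data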;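 note: 0% = enzyme with DMSO and 100% = DMSO wells lacking enzyme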
BODIPY interf = counter-screen for HGIII-sPLA2 inhibitors: 535nm fluorescence interference; shares compounds with HGIII-sPLA2 inh; AID 743282; inhibition, % at 12.2 µM; actives 8.5% (n = 2,000); BODIPY FL product fluorescence interference, QFRET;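 active = average inhibition above the solvent-only control mean plus 3 SD, cut at about 6% in these data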;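 note: 0% = DMSO with substrate plus product and 100% = DMSO with substrate alone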
535nm interf DR = counter-screen for HGIII-sPLA2 inhibitors: 535nm fluorescence interference, dose response | shares compounds with HGIII-sPLA2 inh | BODIPY FL product fluorescence interference, cell-free | IC50, µM | 240 tested, under 10 active;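 active = IC50 at or below 10 µM; inactive = IC50 above 10 µM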
* hit, by the source's call; x = no result shown; ! = not confirmed by another sample. Rows were chosen to be rich in hits. Some 2.8% of all compounds tested hit in one or more screens of this group.

SMILES	HGIII-sPLA2 inh	rCAG RNA binder	MsrA act	MsrA inhibitor	hGIII sPLA2 conf	BODIPY interf	others
O=C(CSc1oc(-c2cccs2)nc1S(=O)(=O)c1ccccc1)NC1CCCCC1	4	8	-10	0	x	x
CCCOC(=O)/C(=C\C=C\c1ccccc1)NC(=O)c1ccccc1	-11	0	-16	2	x	x
COc1cc(NC(=S)N2CCN(c3ccccn3)CC2)c(OC)cc1Cl	22*	-1	-12	1	16	-6
O=C(O)c1ccccc1C(=O)Nc1ccc(S(=O)(=O)NC2CCCCC2)cc1	20*	-2	-3	1	3	-3
O=C(NCCOc1ccccc1)c1cccc(S(=O)(=O)NCc2ccccc2)c1	-20	-1	-1	1	x	x
COCCCNC(=O)CN1C(=O)CSc2ncccc21	19*	-2	-2	1	1	-6
NNC(=O)/C(=N/Nc1ccccc1)S(=O)(=O)c1ccc(Cl)cc1	35*	30	-1	1	47*	2	535nm interf DR=>122
O=C(O)/C=C/c1cn(-c2ccccc2)nc1-c1ccccc1	-5	18	-2	0	x	x
CCCS(=O)(=O)NC(=O)C1(C)CCCN(C(=O)c2ccncc2)C1 (stereo not drawn)	3	2	-2	0	x	x
O=C(Nc1ccc([N+](=O)[O-])cc1)c1cn(-c2ccccc2)nc1-c1cc2ccccc2o1	20*	0	-3	0	-3	-8
COCCN(CCOC)Cc1cc(=O)oc2cc3c(cc12)CCC3	3	-2	1	1	x	x
CCN(CC)C(=O)c1ccc2sc([C@H]3C[C@H](O)[C@@H](CO)O3)nc2c1	22*	2	-3	1	4	-6
Cc1ccc(NC(=O)/C=C\C(=O)O)c([N+](=O)[O-])c1	21*	-3	7	1	1	-6
CN1CCC(OC(=O)c2cc3cc(Cl)cc(Cl)c3oc2=O)CC1	-8	8	1	1	x	x
Cc1ccc(/C=N/NC(=O)c2ccc3nc[nH]c3c2)o1	21*	0	-3	3	2	-2
Cc1ccc(Nc2n[nH]c(=S)s2)cc1	24*	4	4	1	34*	0	535nm interf DR=>122
COc1ccccc1Nc1nc(-c2c(C)[nH]c3ccccc23)cs1	20*	23	1	1	20*	9.8*
CCSc1nnc(NC(=O)NCC(F)(F)F)s1	7	5	-4	-1	x	x
Fc1cccc(Nc2nc3ccccc3n3nnnc23)c1	2	3	-7	3	x	x
Cc1ccc(C=Nn2c(-c3n[nH]c4c3CCC4)n[nH]c2=S)o1	21*	7	x	x	16	-1
Cn1c(=O)c2[nH]c(=S)n(Cc3ccccc3)c2n(C)c1=O	23*	0	-1	1	8	1
Cc1cc(C)cc(OCc2nnc(SCC(=O)NC3CC3)n2C)c1	17	-7	-9	1	x	x
O=C(NC1CCCCC1)C(c1ccccn1)N(C(=O)c1csnn1)C1CC1 (stereo not drawn)	0	-1	-3	-2	x	x
O=C1c2ccccc2C(=O)c2c(Nc3ccc(CCO)cc3)ccc(O)c21	21*	16	-1	1	48*	3	535nm interf DR=>122
CSc1ccc(C(=O)/C=C/c2ccc(N)cc2)cc1	-9	7	-4	3	x	x
SMILES	HGIII-sPLA2 inh	rCAG RNA binder	MsrA act	MsrA inhibitor	hGIII sPLA2 conf	BODIPY interf	others
COc1ccc(/C(C)=N/NC(=S)NCCc2ccccc2)c(O)c1	44*	12	-1	2	7	8.2*
O=C(NC(=S)Nn1cnnc1)c1cccc(Br)c1	22*	2	-5	0	4	-2
O=C1CCCN1c1nccs1	20*	0	-5	1	-1	-7
O=C(Nc1ccccc1OC(F)F)c1oc2ccccc2c1COc1ccccc1	25*	-2	-7	1	4	-13
COc1ccc(NC(=O)CCSCCc2ccccn2)cc1OC	2	-6	-2	0	x	x
CCCCCCCCN1C(=O)[C@H](CC(=O)N2CCN(C(=O)C3CC3)CC2)C[C@@]2(C(=O)OC)CC(C)(C)CC=C12	-6	5	x	2	x	x
O=C1c2c(O)ccc(O)c2C(=O)c2c(NCCNCCO)ccc(NCCNCCO)c21	35*	54*!	-2	1	40*	-21	535nm interf DR=>122
O=C(NNC(=S)Nc1ccccc1)NNC(=S)Nc1ccccc1	34*	2	-1	-2	29*	0	535nm interf DR=>122
Cc1nc2c(c(=O)c3ccccc3n2C)c(=O)n1-c1ccc(F)cc1	8	-6	-2	1	x	x
COc1cccc(Nc2nc(-c3ccccc3O)nc3ccccc23)c1	4	11	-13	0	x	x
NC(Cc1ccc(C(F)(F)F)cc1)c1csc(Nc2cc(Oc3ccccc3)ncn2)n1 (stereo not drawn)	25*	15	-4	0	13	-10
O=C(CCN1C(=O)/C(=C/c2ccccc2Cl)SC1=S)NNC(=O)c1ccccc1O	20*	9	-1	0	30*	1	535nm interf DR=>122
Cc1cc(C)nc(SCCC(=O)Nc2ccccc2C)n1	-5	-1	0	0	x	x
Oc1ccccc1N=Nc1nc(-c2ccccc2)c(-c2ccccc2)[nH]1	28*	29	0	1	14	16*
CN(C)C(=O)CSc1nnc(-c2ccc(F)cc2)c2ccccc12	4	2	-8	-1	x	x
c1ccc2c(c1)c1c3n2CCNC3CCC1 (stereo not drawn)	26*	0	-3	0	30*	0	535nm interf DR=>122
O=c1oc(-c2cccc(C(F)(F)F)c2)nn1-c1ccc(C(F)(F)F)cn1	21*	-5	-1	-1	42*	25*
O=S1(=O)NC(c2ccccc2)CC(CC2CCCCC2)O1 (stereo not drawn)	-9	0	1	1	x	x
COc1ccc(-n2cccc2/C=C2/NC(=O)N(c3cccc(Cl)c3)C2=O)cc1	2	12	-7	2	x	x
COc1cccc(C(=O)NCCNc2nc3cc(C)cc(C)c3cc2C#N)c1	-4	2	x	0	x	x
O=C(O)c1cccc2[nH]c(C(F)(F)F)nc12	-1	3	0	0	x	x
Cc1ccc(C(=O)NCC(c2ccco2)N2CCc3ccccc3C2)cc1 (stereo not drawn)	-6	1	-2	-1	x	x

Assay outcomes (PubChem)
